Measurements taken from the OligoGym collection.

Biological target: IRX2
Experiment: pooled miR-30 sensor sort-seq; sequence = guide strand
Conditions: shRNA
Also: reference of the scale not given here.

Row | Sequence | sensor-assay potency score (higher = more potent)
1 | TACTTGTCCTTGCACTCCGAGC | -1.54
2 | TGTCCTTGCACTCCGAGCCCGA | -0.973
3 | TCTTCGCTTTTGTTTCTCGGGG | -0.791
4 | TTGTCGGGACTCTCGTCCTTGC | -0.88
5 | TCCTCGTCCTCATCTTCGCTTT | -1.22
6 | ATCTTCGCTTTTGTTTCTCGGG | -1.09
7 | TAGTTTGTGTAGTTGCCGTAGA | 0.0957
8 | TCTTTCTTGGGCTCGTAGCCGC | -1
9 | TTCTTGGGCTCGTAGCCGCCGC | -1.6
10 | TTCGCTTTTGTTTCTCGGGGCC | -0.0873
11 | ATGGCTAGCATGATCTTCTCGC | -0.31
12 | TTGTCCTTGCACTCCGAGCCCG | -1.01

Biological target: ISLR2
Experiment: as above
Conditions: shRNA

Row | Sequence | sensor-assay potency score (higher = more potent)
13 | TTGAAAACAACGAAAACAGGAA | -0.395
14 | TTGACGCCTTCCTCTACGCGGG | -1.19
15 | TTTCCAAAGTCTTCGCTCGTTT | -0.577
16 | TGAGCGTACTTGTCCACGCAGG | -1.13
17 | TTTGTAAGCGCAGTCCGCGAAC | -1.25
18 | TTTGGAACTAAAAACTAGGGGT | 0.382
19 | TTGCGCAGGTCGCTCCACGGAA | -1.26
20 | TTGTCAGGGACTACACGCCGGG | -0.648
21 | TTGAGCTCTGCGCTCTGGTTGA | -0.693
22 | TAGCGCACCGAGTGCGTCCCGG | -1.05
